Laboratory results taken from PubChem BioAssay (Tox21).
Where “and” joins values, the source holds several entries; their conditions need not be identical. Identical values can stand only once. Records with an inconclusive call do not appear. Where a call stands in place of a potency, no number is given. Where a structure was tested more than once in an assay, its records may differ in their call. Calls of active or inactive are those of the source. Unless noted, calls come from the whole dose curve.

Columns and labels:
[1] = target: Gonadotropin-releasing hormone receptor (Homo sapiens) (UniProt P30968); experiment: Human gonadotropin-releasing hormone receptor (GnRHR) small molecule agonists, calcium flux assay in GnRHR-HEK293 cells (AID 1920063); note: nearly all actives have a fitted effect of over 35% in size
Gonadotropin-releasing hormone receptor (Homo sapiens), sequence (P30968 whole entry, looked up): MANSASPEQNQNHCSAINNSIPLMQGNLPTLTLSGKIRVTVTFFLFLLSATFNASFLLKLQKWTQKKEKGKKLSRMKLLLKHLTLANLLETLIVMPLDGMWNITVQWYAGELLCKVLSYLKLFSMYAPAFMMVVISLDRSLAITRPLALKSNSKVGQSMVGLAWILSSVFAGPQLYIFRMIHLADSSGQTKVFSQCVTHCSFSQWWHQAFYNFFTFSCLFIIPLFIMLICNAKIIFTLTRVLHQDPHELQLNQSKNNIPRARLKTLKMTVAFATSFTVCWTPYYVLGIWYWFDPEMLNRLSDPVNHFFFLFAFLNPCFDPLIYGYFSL
Procedure, shortened: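 Cells: HEK293 stably expressing human GnRHR. Steps: overnight (18 h) culture, 1 h calcium dye loading at 37 C, compound addition, kinetic fluorescence read at 480/540 nm. Each compound tested at 15 concentrations in triplicate.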

[2] = target: KiSS-1 receptor (Homo sapiens) (UniProt Q969F8); experiment: Human kisspeptin (KISS1R) small molecule agonists, calcium flux assay in KISS1R-HEK293 cells (AID 1920064; active = well fitted activation curve with a large enough effect in the repeat runs)
KiSS-1 receptor (Homo sapiens), sequence (Q969F8 whole entry, looked up): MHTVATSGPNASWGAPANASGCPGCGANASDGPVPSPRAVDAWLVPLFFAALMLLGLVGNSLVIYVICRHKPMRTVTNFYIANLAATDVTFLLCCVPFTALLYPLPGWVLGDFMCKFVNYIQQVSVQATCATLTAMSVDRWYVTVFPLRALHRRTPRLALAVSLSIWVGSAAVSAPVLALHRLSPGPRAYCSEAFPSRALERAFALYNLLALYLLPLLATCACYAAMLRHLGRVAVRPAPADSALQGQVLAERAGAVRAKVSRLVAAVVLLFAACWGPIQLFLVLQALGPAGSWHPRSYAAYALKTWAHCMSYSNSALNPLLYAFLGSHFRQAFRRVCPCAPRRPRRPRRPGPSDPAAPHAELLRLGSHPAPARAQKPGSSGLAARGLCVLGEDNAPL
Procedure, shortened: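 Cells plated and incubated 18 h; dye added, 1 h at 37 C; compounds in DMSO pinned in; signal read at 480/540 nm every second for 3 min. Each compound tested at 15 concentrations in triplicate.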

[3] = G protein-coupled receptor (GPCR) small molecule agonists, calcium flux assay: HEK293 wild type cell line counter screen (AID 1920065); note: potency is the fitted concentration of half-maximal effect
Procedure, shortened: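 Counter-screen of the Tox21 10K library for non-specific calcium release: dye-loaded cells received compounds in DMSO and were monitored by kinetic fluorescence (480/540 nm, 3 min). Fifteen concentrations, run in triplicate.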

[4] = p53 small molecule agonists, cell-based qHTS assay with human liver microsomes (AID 1963577);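 note: p53 response element beta-lactamase reporter cells with liver microsomes plus NADPH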
Procedure, shortened: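 Steps: plate p53RE-bla cells, incubate 5 h at 37 C; add compound in DMSO; add microsomes (0.5 mg/mL final) and NADPH (0.5 mg/mL final); incubate 16 h at 37 C; add LiveBLAzer, 2 h RT; read fluorescence.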

[5] = p53 small molecule agonists, cell-based qHTS assay with rat liver microsomes (AID 1963578)
Procedure, shortened: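 Metabolic activation is supplied by rat liver microsomes with NADPH (each 0.5 mg/mL final). p53RE-bla cells incubate with compound 16 h at 37 C; reporter activity is measured by LiveBLAzer fluorescence.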

[6] = p53 small molecule agonists, cell-based qHTS assay with human liver microsomes: qHTS cell viability counter screen (AID 1963579); note: nearly all actives have a fitted effect of over 45% in size
Procedure, shortened: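 After the 460/530 nm beta-lactamase read, CellTiter-Glo was added to the same wells and luminescence measured after 30 min at room temperature, giving viability of p53RE-bla cells treated 16 h with compounds plus microsomes and NADPH.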

[7] = p53 small molecule agonists, cell-based qHTS assay with rat liver microsomes: qHTS cell viability counter screen (AID 1963580); note: nearly all actives have a fitted effect of over 45% in size
Procedure, shortened: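 In HCT-116 cells carrying a p53 response element-bla reporter, compounds were metabolically activated in situ by rat liver microsomes with NADPH over 16 h. Cell ATP content then served as the cytotoxicity measure.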

[8] = p53 small molecule agonists, cell-based qHTS assay: qHTS cell viability counter screen (AID 1963581); note: nearly all actives have a fitted effect of over 45% in size
Procedure, shortened: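 Cells: HCT-116 with p53 response element-driven beta-lactamase. Treatment: 16 h, 37 C, compounds in DMSO. Read: CellTiter-Glo luminescence after 30 min RT.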

[9] = p53 small molecule agonists, cell-based qHTS assay (AID 1963582; active = well fitted activation curve with a large enough effect in the signal ratio in the repeat runs, not every such curve was filed as active; the % refers to the signal ratio)
Procedure, shortened: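 Quantitative HTS in p53RE-bla cells: after a 5 h settling period, compounds delivered in DMSO were left on cells for 16 h at 37 C, and reporter induction was measured as fluorescence following 2 h substrate loading.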

[10] = cAMP Responsive Elements (CRE) small molecule agonists, cell-based qHTS assay (AID 1963590)
Procedure, shortened: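 Agonist mode qHTS in CRE-bla HEK 293T cells: compounds dosed from DMSO for 3 h at 37 C/5% CO2, followed by LiveBLAzer B/G FRET substrate for 2 h at room temperature.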

[11] = cAMP Responsive Elements (CRE) small molecule antagonists, cell-based qHTS assay (AID 1963591; active = well fitted inhibition curve with a large enough effect in the signal ratio in the repeat runs, not every such curve was filed as active; the % refers to the signal ratio; note: potency is the fitted concentration of half-maximal effect)
Procedure, shortened: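 Antagonist mode: test compounds are co-incubated with the adenylyl cyclase activator NKH477 (0.25 uM final) on CRE-bla HEK293T cells for 3 h at 37 °C, followed by LiveBLAzer substrate loading.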

[12] = target: Beta-2 adrenergic receptor (Homo sapiens) (UniProt P07550); experiment: Adrenergic beta2 receptor (ADRB2) small molecule antagonists, cell-based qHTS assay (AID 1963592); note: series mostly up to about 92 µM; nearly all actives have a fitted effect of over 50% in size
Beta-2 adrenergic receptor (Homo sapiens), sequence (P07550 whole entry, looked up): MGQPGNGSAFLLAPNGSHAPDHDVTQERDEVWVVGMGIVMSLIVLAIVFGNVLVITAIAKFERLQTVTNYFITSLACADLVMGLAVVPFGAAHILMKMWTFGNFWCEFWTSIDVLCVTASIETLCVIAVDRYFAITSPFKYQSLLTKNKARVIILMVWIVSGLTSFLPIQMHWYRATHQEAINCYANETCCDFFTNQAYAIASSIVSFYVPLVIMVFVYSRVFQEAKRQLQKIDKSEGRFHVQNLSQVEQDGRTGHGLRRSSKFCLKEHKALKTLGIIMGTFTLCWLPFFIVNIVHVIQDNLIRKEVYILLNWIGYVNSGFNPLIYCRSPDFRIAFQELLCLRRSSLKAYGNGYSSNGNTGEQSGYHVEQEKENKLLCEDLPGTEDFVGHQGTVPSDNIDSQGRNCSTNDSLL
Procedure, shortened: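 Cells (CHO, stable ADRB2 overexpression) incubated 18-20hr at 37C; compounds added from DMSO; agonist mix (1nM isoproterenol, 100uM IBMX, 25uM Ro-20-1724) added; 0.5hr RT; d2-cAMP and anti-cAMP-cryptate added; 1hr RT; 665/615 nm read.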

[13] = target: Beta-2 adrenergic receptor (Homo sapiens) (UniProt P07550); experiment: Adrenergic beta2 receptor (ADRB2) small molecule agonists, cell-based qHTS assay (AID 1963593);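 note: CHO cells stably overexpressing human ADRB2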
Procedure, shortened: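 CHO cells stably over-expressing ADRB2 were plated overnight at 37C, then dosed with compounds plus a stimulation mix containing 100uM IBMX and 25uM Ro-20-1724 for 0.5hr at room temperature. cAMP was measured by HTRF competition, 1hr.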

[14] = target: D(2) dopamine receptor (Homo sapiens) (UniProt P14416); experiment: Dopamine D2 receptor (DRD2) small molecule agonists, cell-based qHTS assay (AID 1963594); note: nearly all actives have a fitted effect of over 35% in size
D(2) dopamine receptor (Homo sapiens), sequence (P14416 whole entry, looked up): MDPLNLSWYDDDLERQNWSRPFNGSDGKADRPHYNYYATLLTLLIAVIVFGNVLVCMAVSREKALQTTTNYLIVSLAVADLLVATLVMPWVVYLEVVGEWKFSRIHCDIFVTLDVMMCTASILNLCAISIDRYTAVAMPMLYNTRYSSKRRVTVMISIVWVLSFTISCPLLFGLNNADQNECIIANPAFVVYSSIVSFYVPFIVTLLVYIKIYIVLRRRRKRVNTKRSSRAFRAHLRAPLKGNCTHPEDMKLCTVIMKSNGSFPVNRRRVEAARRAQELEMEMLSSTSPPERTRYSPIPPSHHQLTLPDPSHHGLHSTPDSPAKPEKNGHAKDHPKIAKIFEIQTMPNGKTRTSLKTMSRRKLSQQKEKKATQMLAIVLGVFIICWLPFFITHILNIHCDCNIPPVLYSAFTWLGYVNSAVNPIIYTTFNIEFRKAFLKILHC
Procedure, shortened: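 HEK293 cells stably expressing DRD2 were cultured 24 h at 37 C, then given Ro20-1724 (0.1 mM final) and compounds for 10 min at room temperature. NKH477 (200nM) was then added for 30 min. cAMP was read by HTRF.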

[15] = target: D(2) dopamine receptor (Homo sapiens) (UniProt P14416); experiment: Dopamine D2 receptor (DRD2) small molecule antagonists, cell-based qHTS assay (AID 1963595; active = well fitted inhibition curve with a large enough effect in the signal ratio in the repeat runs, with a control signal flat; the % refers to the signal ratio)
Procedure, shortened: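 Human DRD2 antagonist qHTS measuring cAMP by HTRF. The cells are exposed to compound for 10 min, then to NKH477 (200 nM) and quinpirole (12 nM) for 30 min at RT, with Ro20-1724 (0.1 mM) present throughout.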

[16] = target: 5-hydroxytryptamine receptor 2A (Homo sapiens) (UniProt P28223); experiment: 5-hydroxytryptamine receptor 2A (HTR2A) small molecule antagonists, cell-based qHTS assay (AID 1963586); note: nearly all actives have a fitted effect of over 45% in size; note: potency is the fitted concentration of half-maximal effect
5-hydroxytryptamine receptor 2A (Homo sapiens), sequence (P28223 whole entry, looked up): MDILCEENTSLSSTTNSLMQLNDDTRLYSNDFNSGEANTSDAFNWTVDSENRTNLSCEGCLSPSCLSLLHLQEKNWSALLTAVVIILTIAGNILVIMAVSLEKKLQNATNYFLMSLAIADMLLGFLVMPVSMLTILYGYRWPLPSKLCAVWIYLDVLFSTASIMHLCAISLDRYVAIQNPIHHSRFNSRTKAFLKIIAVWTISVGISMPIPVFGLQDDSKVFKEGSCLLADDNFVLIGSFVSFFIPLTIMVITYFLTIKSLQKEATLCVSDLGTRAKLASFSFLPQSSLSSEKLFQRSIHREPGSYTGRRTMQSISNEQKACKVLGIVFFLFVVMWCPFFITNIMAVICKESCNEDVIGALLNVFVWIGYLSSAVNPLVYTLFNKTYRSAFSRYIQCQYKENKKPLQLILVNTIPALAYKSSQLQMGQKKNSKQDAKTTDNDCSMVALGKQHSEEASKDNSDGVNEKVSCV
Procedure, shortened: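 Antagonist-mode intracellular calcium assay: DOI (4 nM) added after 5 min compound pre-incubation at room temperature to dye-loaded HTR2A-CHO cells. Fluorescence followed for 3 min, sampled every second.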

[17] = target: 5-hydroxytryptamine receptor 2A (Homo sapiens) (UniProt P28223); experiment: 5-hydroxytryptamine receptor 2A (HTR2A) small molecule agonists, cell-based qHTS assay (AID 1963587); note: nearly all actives have a fitted effect of over 30% in size
Procedure, shortened: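 HTR2A-CHO cells, plated 18 h at 37 C/5% CO2, dye-loaded 1 h at 37 C; compounds in DMSO added by pin tool (agonist mode). Intracellular calcium flux read as kinetic fluorescence on FDSS over 2 min at 1 s intervals.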

[18] = target: Muscarinic acetylcholine receptor M1 (Homo sapiens) (UniProt P11229); experiment: Cholinergic receptor muscarinic 1 (CHRM1) small molecule antagonists, cell-based qHTS assay (AID 1963588); note: nearly all actives have a fitted effect of over 40% in size
Muscarinic acetylcholine receptor M1 (Homo sapiens), sequence (P11229 whole entry, looked up): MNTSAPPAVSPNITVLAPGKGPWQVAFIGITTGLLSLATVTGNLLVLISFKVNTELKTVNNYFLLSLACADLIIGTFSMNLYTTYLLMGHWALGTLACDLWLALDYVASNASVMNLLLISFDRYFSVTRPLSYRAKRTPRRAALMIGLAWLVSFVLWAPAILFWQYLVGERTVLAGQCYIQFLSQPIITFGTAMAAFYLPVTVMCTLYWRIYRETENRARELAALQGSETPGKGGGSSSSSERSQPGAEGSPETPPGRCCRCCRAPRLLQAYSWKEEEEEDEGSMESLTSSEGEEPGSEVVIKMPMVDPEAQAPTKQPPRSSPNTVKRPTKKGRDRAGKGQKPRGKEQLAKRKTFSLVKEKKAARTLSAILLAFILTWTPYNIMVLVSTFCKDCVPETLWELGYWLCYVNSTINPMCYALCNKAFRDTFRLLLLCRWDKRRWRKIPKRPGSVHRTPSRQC
Procedure, shortened: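 CHRM1-CHO calcium-flux assay, antagonist mode. Cells were seeded 18 h, dye-loaded 1 h at 37 C and given compound for 5 min at RT, then acetylcholine was added at 50nM. FDSS fluorescence was read 3 min; 15 concentrations, three runs.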

[19] = target: Muscarinic acetylcholine receptor M1 (Homo sapiens) (UniProt P11229); experiment: Cholinergic receptor muscarinic 1 (CHRM1) small molecule agonists, cell-based qHTS assay (AID 1963589); note: nearly all actives have a fitted effect of over 35% in size
Procedure, shortened: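 Agonist-mode qHTS in CHO cells stably carrying human muscarinic M1. Intracellular calcium is tracked by fluorescence every second after compound transfer; each compound runs at 15 concentrations in three independent runs.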

SMILES | Potency [1] | Potency [2] | Potency [3] | Potency [4] | Potency [5] | Potency [6] | Potency [7] | Potency [8] | Potency [9] | Potency [10] | Potency [11] | Potency [12] | Potency [13] | Potency [14] | Potency [15] | Potency [16] | Potency [17] | Potency [18] | Potency [19]
C/C=C/c1ccc(O)c(OC)c1 | inactive | inactive | inactive | inactive | inactive | inactive | inactive | inactive | inactive | inactive | inactive | inactive | inactive | inactive | inactive | – | – | – | –
CCN(CC)C(=S)SSC(=S)N(CC)CC | inactive | – | inactive and 25.1 µM (active) | – | – | – | – | – | – | inactive | 1.19 µM (active) | inactive | inactive | inactive | inactive | – | – | – | –
C[C@]12C=CC(=O)C=C1CC[C@H]1[C@@H]3C[C@@H](O)[C@](O)(C(=O)CO)[C@@]3(C)C[C@H](O)[C@@]12F | – | inactive | inactive | inactive | – | inactive | inactive | inactive | inactive | inactive | inactive | inactive | inactive | inactive | inactive | – | – | – | –
COC(=O)c1ccccc1O | inactive | inactive | inactive | – | inactive | inactive | inactive | inactive | inactive | inactive | inactive | inactive | – | inactive | inactive | – | – | – | –
CC(=O)OCCOC(C)=O | inactive | – | inactive | inactive | inactive | inactive | inactive | inactive | inactive | inactive | inactive | – | inactive | inactive | inactive | inactive | inactive | inactive | inactive
COc1ccc([N+](=O)[O-])cc1N | inactive | inactive | inactive | inactive | inactive | inactive | inactive | inactive | inactive | inactive | inactive | inactive | inactive | inactive | inactive | inactive | inactive | inactive | inactive
COc1ccc(Nc2ccccc2)c(C)c1 | inactive | inactive | inactive | inactive | inactive | inactive | inactive | – | inactive | inactive | inactive | inactive | inactive | inactive | inactive | inactive and 21.1 µM (active) | inactive | inactive | inactive
